Data on 48 compounds can be found in PubChem BioAssay AID1479 (National Center for Advancing Translational Sciences (NCATS), 2009).

Structures are written as SMILES. “And” between values parts separate entries of the source, which are not always exact repeats. Equal entries are not always repeated. Out of some 280,000 compounds screened, about 820 (0.29%) were called active. Inconclusive results (about 1%) are left out. The call rests on the fitted dose curve; in most records, active means well fitted curve in either direction with a large enough effect; inconclusive means small, poorly fitted or top-dose-only effect; inactive means flat fitted curve, though single readings scatter. Many of the other results were omitted from the sample, so actives are more common in it than they were. A structure can be active in one record and inactive in another.
On the % scale 0 is the no-effect control and ±100 the full control effect; potency means the concentration at half of the fitted maximal effect; tags describe the fitted curve by direction and shape or compound fluorescence and quenching.

A short description of this assay: Total Fluorescence Counterscreen for Inhibitors of the Interaction of Thyroid Hormone Receptor and Steroid Receptor Coregulator 2. The conditions noted are these: TRb/SRC2 Texas Red total fluorescence interference; series mostly up to 106 µM; fluorescence change, negative = quenching: at the top concentration. The source says:
NIH Molecular Libraries Probe Production Network [MLPCN]
NIH Chemical Genomics Center [NCGC]
Assay Provider: R. Kip Guy, St. Jude Children's Research Hospital
Thyroid receptor (TR) regulates many homeostatic processes including basal metabolism, cardiovascular function, body weight, and lipid trafficking. TR modulators are potential therapeutics for obesity and hyperlipidemias but current thyroid analogs have undesirable side effects, particularly cardiac stimulation. To identify inhibitors that specifically prevent the interaction of TR with the steroid receptor […] 2 (SRC2), a fluorescence polarization assay was screened. This assay detects interaction of the ligand-binding domain of human TRb with a Texas Red labeled SRC2 peptide, corresponding to a 20 amino acid region of the nuclear receptor interaction domain (Arnold et al., 2006). Total fluorescence (555 nm excitation and 632 nm emission) was measured to identify potential fluorescent and light absorbing compounds. Such compounds may be artifacts that interfere with the fluorescence polarization assay.
Arnold, L. A.; Estebanez-Perpina, E.; Togashi, M.; Shelat, A.; Ocasio, C. A.; McReynolds, A. C.; Nguyen, P.; Baxter, J. D.; Fletterick, R. J.; Webb, P.; Guy, R. K. A high-throughput screening method to identify small molecule inhibitors of thyroid hormone receptor coactivator binding. Sci STKE 2006, p 13.
NCGC Assay Protocol Summary:
For screening, 5 uL/well 0.6 uM TRb and 20 nM SRC2 Texas Red in protein buffer (20mM Tris hydrochloride, 100mM NaCl, 10% glycerol, 1mM EDTA, 0.01% NP-40, 1mM DTT, 1uM T3 and 5% DMSO) was dispensed into black solid 1536-well plates (Grenier) using a solenoid-based dispenser. Following transfer of 23 nL compound or DMSO vehicle by a pin tool, the plates were centrifuged 15 s at 1000 RPM and incubated 5 hr at ambient temperature. The plates were read by an Envision (Perkin Elmer) to detect fluorescence polarization of SRC2 Texas Red (555 nm excitation and 632 nm emission). Data were normalized to unbound (all components except TRb) and bound SRC2 Texas Red controls. Total fluorescence (TF) was calculated as follows: TF = S + 2P where S and P are fluorescence readings in the parallel and perpendicular channels, respectively.
Keywords: NIH Roadmap, MLPCN, MLI, MLSMR, qHTS, NCGC, qHTS, thyroid hormone receptor, steroid receptor coactivator, fluorescence polarization
With `O=C(Cn1c(=O)n(Cc2cccs2)c(=O)c2cccnc21)Nc1ccc(F)cc1`, the “fluorescence change, negative = quenching” value (shortened to “fluorescence change”) was -105% [at 53 µM] (inactive). The same measure, in the same setting: the same measure for `c1ccc(CNc2ncnc3[nH]ncc23)cc1`: -2.45% (inactive). With `CCC(C(=O)NCc1ccc(OC)cc1)n1nc(C)n2c(cc3occc32)c1=O` (stereo not drawn), the “fluorescence change” value is -2.44% (inactive). Regarding `COc1cc(OC)cc(-c2nc3nc(C)c(CCC(=O)Nc4ccccc4)c(C)n3n2)c1`, the “fluorescence change” value is -5.62% (inactive).

For the compound `CN(C(=O)CSc1nnc(NC(=O)Nc2ccccc2)s1)c1ccccc1`, the “fluorescence change” value is -1.97% (inactive). Still for that read-out and setting: with `CCOc1cc(NC(=S)NCc2ccco2)c(OCC)cc1NC(=O)c1ccco1` the figure was -0.963% (inactive).

Regarding `COc1ccc(OC)c(NC(=O)CSC2=Nc3ccccc3C3=NC(CC(=O)NCc4ccc(F)cc4)C(=O)N23)c1` (stereo not drawn), the “fluorescence change” value is -3.96% (inactive).

`CCc1cnc2c(c1SCC(=O)N1CCC(C)CC1)c(=O)n(C)c(=O)n2C`: the “fluorescence change” value is 0.547% (inactive).

For the compound `O=C(Nc1ccc(N2CCOCC2)cc1)c1ccc2c(c1)OCO2`, the “fluorescence change” value is -3.49% (inactive).

On to `CCOC(=O)c1ccc(NC(=O)CC2C(=O)N(c3cccc(OC)c3)C(=O)N2C2CCCCC2)cc1` (stereo not drawn), for which the “fluorescence change” value was -1.55% (inactive). Same read-out and setting: with `COc1ccccc1CNC(=O)Cn1nc(C)c2nn(-c3ccc(Cl)cc3)c(C)c2c1=O` the figure was -3.71% (inactive); with `O=C(Nc1ccc(OC(F)(F)F)cc1)c1cc2c(=O)n3ccccc3nc2s1`, -8.23% (inactive); with `O=C(/C=C/Nc1ccccc1OC(F)(F)F)C(F)(F)F`, -0.288% (inactive). Consider `CC(C)CCCCCOC(=O)CS`, for which the “fluorescence change” value was -0.794% [at 201 µM] (inactive). For `Cc1cc(C)c(N)c(Cl)c1`, the “fluorescence change” value is -1.53% [at 201 µM] (inactive). As to `COc1ccc2c(CN3CCN(S(=O)(=O)c4cccs4)CC3)cc(=O)oc2c1`, the “fluorescence change” value was 5.04% (inactive). Consider `CC1CN(C(=O)N2CCC(C(=O)NCc3ccco3)CC2)c2cc(Cl)ccc2O1` (stereo not drawn), for which the “fluorescence change” value is 8.47% (inactive). As for `COc1ccc(CCNC(=O)c2cc3cccc4c3n2CC(C)S4)c(OC)c1OC` (stereo not drawn), the “fluorescence change” value is -1.75% (inactive). On to `O=C(Nc1ccc2c(c1)OCO2)c1ccc(N2C(=O)c3ccccc3C2=O)cc1`, for which the Potency is 0.0079 µM [quencher] (active). With `CCOC(=O)c1ccc(NC(=O)CCS(=O)(=O)c2ccc(C)cc2)cc1`, the “fluorescence change” value is -1.98% (inactive). Regarding `CCOc1cc(NC(=O)c2ccco2)c(OCC)cc1NC(=O)COc1ccccc1`, the “fluorescence change” value is 0.535% (inactive). On to `COc1ccc2c(c1)C(SCC(=O)NCc1ccccc1)CC(C)(C)O2` (stereo not drawn), for which the “fluorescence change” value is -2.94% (inactive). Turning to `O=C(NCCc1ccccc1)c1ccc2c(c1)N(Cc1ccccc1)C(=O)c1ccccc1S2(=O)=O`, the “fluorescence change” value was -5.87% (inactive). As to `COc1cccc(NC(=O)C2CCN(c3cc(C)nc4c(-c5ccc(Cl)cc5)c(C)nn34)CC2)c1`, the Potency was 89.1 µM [quencher] (active).

Take `CCOc1ccccc1NC(=O)Cn1c(=O)n(-c2cccc(C)c2)c(=O)c2c1c1cc(OC)ccc1n2C`: the “fluorescence change” value is 0.837% (inactive). `CC(Sc1oc(-c2ccco2)nc1S(=O)(=O)c1ccc(Br)cc1)c1ccccc1` (stereo not drawn): the “fluorescence change” value was 1.02% (inactive). On to `CCOC(=O)c1ccc(CSc2nnc3cc(C)c4ccccc4n23)cc1`, for which the Potency was 1.41 µM [quencher] (active).

`O=C(CCn1c(=O)oc2ccccc21)Nc1ccon1`: the “fluorescence change” value was -0.731% (inactive). Same read-out and setting: with `CCOc1ccc2nc(C(=O)N3CCCC(C)C3)sc2c1` (stereo not drawn) the figure was 1.97% (inactive). As to `Cc1c(Cl)cccc1NC(=O)C1CCCN(c2ncnc3onc(C)c23)C1` (stereo not drawn), the “fluorescence change” value was 1.28% (inactive).

With `COc1cccc(CNC(=O)c2ccc3c(c2)sc2nc(-c4cccc(OC)c4)cn23)c1`, the “fluorescence change” value is -4.52% (inactive). The same measure, in the same setting: with `COC(=O)c1ccc(CSc2nncn2N)cc1` the figure was -0.734% (inactive). In the case of `CCCOc1ccc(N/C=C/C(=O)C(C)(C)C)cc1`, the “fluorescence change” value was -7.71% (inactive). For the compound `CCN(C(=O)Cn1cc(S(=O)(=O)N2CCN(c3ccccc3F)CC2)c2ccccc2c1=O)c1ccc(C)c(C)c1`, the “fluorescence change” value is -2.35% (inactive). For the compound `CC1(C)C(=O)N(Cl)C(=O)N1Cl`, the “fluorescence change” value was 2.55% [at 201 µM] (inactive).

Take `O=C(Oc1ccc([N+](=O)[O-])cc1)c1ccc(Cl)c(S(=O)(=O)N2CCCCC2)c1`: the Potency is 0.316 µM [quencher] (active).

On to `O=C(COc1ccc(Cl)cc1)Nc1ccccc1OCc1cc(=O)n2ccccc2n1`, for which the “fluorescence change” value was -2.29% (inactive). In the case of `O=C(CN1CCSc2ccccc21)N1CCN(c2ccccc2)CC1`, the “fluorescence change” value is -0.0734% (inactive). Take `CCOc1ccc2nc(N3CCCC(C(=O)Nc4cc(C)ccc4C)C3)sc2c1` (stereo not drawn): the Potency was 20 µM [quencher] (active). Regarding `CCOC(=O)c1ccc(NC(=O)CCS(=O)(=O)c2ccc3c(c2)oc(=O)n3C)cc1`, the “fluorescence change” value was -4.02% (inactive). Same read-out and setting: with `COc1ccc(-c2c(C)nn3c(N4CCC(C(=O)NCCC(C)C)CC4)cc(C)nc23)cc1OC` the figure was 1.53% (inactive). On to `CCCCn1cc(S(=O)(=O)c2ccc(OCC)cc2)c(=O)c2cc(OC)c(OC)cc21`, for which the “fluorescence change” value is -1.29% (inactive).

In the case of `Cc1ccc(-n2c(SCC(=O)c3ccccc3)nc3c([nH]c4ccccc43)c2=O)cc1`, the “fluorescence change” value is -3.63% (inactive). `Oc1c(Cl)cc(Cl)c(Cl)c1Cc1c(O)c(Cl)cc(Cl)c1Cl`: the Potency entry was “inactive and 44.7 µM [quencher] (active)”.

For the compound `Cc1ccc(S(=O)(=O)N(Cc2nc(-c3ccc(Cl)cc3)no2)C2CCCCC2)cc1`, the “fluorescence change” value is -9.51% (inactive).

Consider `Cn1c(SCC(=O)N2CCCc3ccccc32)ncc(C(=O)Nc2ccc(F)cc2)c1=O`, for which the “fluorescence change” value is 0.932% (inactive). As for `COc1ccccc1NC(=O)CSc1oc(-c2ccco2)nc1S(=O)(=O)c1ccc(Br)cc1`, the “fluorescence change” value is 0.994% (inactive). The same measure, in the same setting: with `CCOc1ccccc1CNC(=O)C1CCCN(S(=O)(=O)c2ccc3c(ccn3C)c2)C1` (stereo not drawn) the figure was -5.05% (inactive).
